Compounds with a hit are over-represented: about 7.1% of the library has one in this group of screens.
SW480 rerep – induces DNA re-replication in SW480 colon adenocarcinoma cells; 340,000 tested, 1.8% active; SW480 DNA re-replication, Hoechst DNA content imaging, 48 h; Potency, µM (doses to about 46.1 µM), for inactives: at the highest dose re-replication activation, actives largely listed as activators; AID 624297; note: % of control where 0% means no effect; nearly all actives have a fitted effect of over 55% in size
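Compounds, transferred as 23 nL by pin tool, were incubated with cells for 48 hr; DNA content per nucleus was then quantified by Hoechst staining and fluorescence plate imaging.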
ELG1 genotoxic – induces genotoxicity in HEK293T cells with luciferase-tagged ELG1 | HEK293T ELG1-luciferase reporter, luminescence, 16 h | Potency, µM (titrated, usually from 46 µM), for the others: top-dose activity change, positive = activation, most hits filed as activators | 330,000 tested, 1.3% active | AID 504466; note: % of control where 0% means no effect; nearly all actives have a fitted effect of over 60% in size
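DMSO vehicle served as control against compound-treated ELG1-luciferase HEK293T cells; exposure lasted 16 hr at 37 °C and 5% CO2, followed by ONE-Glo luminescence detection after 30 min.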
p53 reactivator – restores transcriptional activity of mutant p53; H1299 p53-A138V BP100-luciferase reporter, luminescence, 24 h; Potency, µM (doses to about 92.2 µM), without a hit: at the highest dose activity change, positive = activation, actives largely listed as activators; 320,000 tested, 0.063% active; AID 504706; note: % of control where 0% means no effect; nearly all actives have a fitted effect of over 45% in size
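p53-null H1299 cells stably carrying temperature-sensitive p53-A138V and a BP100-luciferase reporter were pinned with compounds (4-point, 1:5 series) and held 24 hrs at 37 deg C. Luminescence was read 10 min after detection reagent.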
ELG1 repair inh – ELG1-dependent DNA repair inhibition; HEK293T ELG1-luciferase reporter, luminescence, 16 h; DNA damage induced by 5-fluorouridine; Potency, µM (titrated, usually from 46.1 µM), inactives show at the highest dose activity change, negative = inhibition, usual class: inhibitors; 330,000 tested, 2.3% active; note: % is set by controls: 0 for no effect and ±100 for the full control effect; nearly all actives have a fitted effect of over 55% in size
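HEK293T cells expressing luciferase-tagged ELG1 (2,000/well) received 5-Fluorouridine plus compound or DMSO for 16 hr at 37 °C. Luciferase was read by ONE-Glo luminescence after 30 min at room temperature.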
MCF10A rereplic – inducers of DNA re-replication in MCF 10A breast cells; AID 624296; Potency, µM (series often up to 46.1 µM), for the others: top-dose activity, positive = re-replication, actives largely listed as activators; MCF 10A DNA re-replication, Hoechst nuclear intensity, 48 h; 350,000 tested, 2.9% active; note: % of control where 0% means no effect; nearly all actives have a fitted effect of over 50% in size
AT treatment – potential ataxia-telangiectasia treatments restoring KAP-1 phosphorylation; F2112 A-T fibroblasts, KAP-1 phosphorylation AlphaLISA; neocarzinostatin DNA damage 30 min before lysis; Potency, µM (series often up to 57.5 µM), for inactives: at the highest dose activation, usual class: activators; 320,000 tested, 0.19% active; AID 485349; note: % of control where 0% means no effect; nearly all actives have a fitted effect of over 45% in size
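hTERT-immortalized A-T patient fibroblasts (F2112), 500 cells/well in OPTI-MEM, 1% FBS, got compounds for 60 min, then NCS for 30 min at 37C. Lysates were then assayed for phospho-KAP-1 by AlphaLISA (anti-pKAP1 donor, anti-KAP1 acceptor beads), 6 hr at 25C.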
Starred values were filed as active, the others as inactive; ? = inconclusive; . = no result given; [ ] = dose if it differs, or a comment. Calls come from the whole dose curve; as a rule, active = well fitted curve in the direction sought with a large enough effect; inconclusive = small, poorly fitted or top-dose-only effect, or another doubt; inactive = no such curve, though single readings can be large; an effect the other way counts as inactive or inconclusive. Potency is the fitted concentration of half-maximal effect.

SMILES	SW480 rerep	ELG1 genotoxic	p53 reactivator	ELG1 repair inh	MCF10A rereplic	AT treatment
O=C(Nc1ncc(Cc2ccccc2Cl)s1)c1ccc(-c2cccc([N+](=O)[O-])c2)o1	-14%	-5%	2%	13µM*	0%	-3%
COc1cc(OC)cc(C(=O)Nn2c(C)nc3ccccc3c2=O)c1	-2%	-2%	-7%	-16%	6%	2%
CCCN1C(=O)/C(=C/c2c(N3CCNC(=O)C3CC(=O)OCC)nc3c(C)cccn3c2=O)SC1=S (configuration not stated)	-19%	-10%	-6%	5.8µM*	?	-11%
CC(=O)Nc1cccc(NC(=O)CSc2nc(C3CC3)nc3ccccc23)c1	?	-27%	-2%	18µM*	18%	2%
Cc1c(-c2ccc(OCc3ccccc3)cc2)nc2ccccc2c1C(=O)O	1%	-2%	8%	?	3%	14%
COc1cc(C(=O)NCCNc2nc3c(C)c(C)ccc3cc2C#N)cc(OC)c1OC	?	13%	.	0%	21µM*	10%
CSCCC(NC(=O)c1ccco1)C(=O)OCC(=O)N1c2ccccc2NC(=O)C1(C)C (configuration not stated)	-8%	0%	-8%	-2%	6%	-8%
CCOc1ccc(CCNC(=O)c2cc3c(C)nccc3[nH]c2=O)cc1OCC	10%	-12%	3%	21µM*	3%	-2%
CC[C@H]1C(c2ccc(F)cc2)=NN(c2ccccc2)[C@@H]1CO	?	0%	-5%	2%	6.5µM*	26%
Cc1ccccc1OCC(O)Cn1c(SC(C)C)nc2c1c(=O)[nH]c(=O)n2C (configuration not stated)	0%	-5%	-3%	?	12%	8%
COc1ccc(Nc2oc(COc3cccc(C)c3)nc2C#N)cc1	2%	16µM*	?	?	?	6%
CCOC(=O)c1ccc(NC(=O)N2CCCCCC2)cc1	-17%	5.8µM*	21%	?	8%	-1%
COc1ccc(N2CCN(C(=O)CSc3nnnn3-c3ccc4c(c3)OCCO4)CC2)cc1	-1%	-28%	-6%	23µM*	16µM*	5%
CCS(=O)(=O)N1CCC(NC(=O)C(Cc2cc(OC)ccc2OC)NC(C)=O)CC1 (configuration not stated)	0%	-3%	.	-1%	-3%	9%
COc1ccc(NC(=O)c2ccccc2)c([N+](=O)[O-])c1	?	?	9%	?	?	11%
CCc1ccccc1NC(=O)Nc1cc(F)ccc1F	29µM*	4%	-1%	-3%	-1%	4%
CCCOc1ccc(C2=NNC(c3cccs3)=Nc3ccc(OC)cc32)cc1	-3%	-2%	?	16µM*	14%	.
CCOc1ccc(S(=O)(=O)NCCC(=O)NCc2ccncc2)cc1	-6%	-8%	-3%	1%	1%	-4%
C[C@H](C(=O)NCc1ccccc1)C(=O)c1ccccc1	-34%	1%	2%	3%	5%	11%
CCOC(=O)c1ccc(NC2=CC(=O)C(=O)c3ccccc32)cc1	?	-6%	-8%	-6%	13µM*	13%
Cc1cc(NCC2CCCCC2)nc2ccccc12	14%	-1%	?	4%	26µM*	5%
CCOC(=O)C1(Cc2ccccc2)CCCCCC1=O (configuration not stated)	1%	.	.	.	-4%	.
Cc1ccc(C(=O)CCC(=O)Nc2cccc(C)c2)cc1	?	0%	6%	-1%	-12%	13%
O=C(Nc1ccncc1)c1cncc(Br)c1	0%	-28%	-4%	?	-1%	8%
CCOC(=O)C1CCCN(C(=O)c2ccc(Cl)c(S(=O)(=O)N3CCCCCC3)c2)C1 (configuration not stated)	-5%	-14%	-4%	10µM*	13%	0%

Source: PubChem
